Results: publication PMC10668032, “Altered binding affinity of SIX1-Q177R correlates with enhanced WNT5A and WNT pathway effector expression in Wilms tumor”
Over roughly 33,000 sequences, “e-score” has its median near -0.05; the highest 2% begin near 0.38. The list comes from a sample in which the highest values are over-represented; it also holds similar and randomly drawn sequences.

Each sequence was assayed against T1, SIX1-Q177R homeodomain (human, UniProt Q15475 108-198, Q177R) (assay: universal protein binding microarray; Universal all-10-mer PBM (8x60K, AMADID 030236), 300 nM GST-tagged protein, Alexa Fluor 488 anti-GST; buffer, salt, pH and temperature not stated (as in Berger); high values mean tight binding). Conditions: protein: ivt; tags: N-terminal GST; dsDNA, one strand shown.
T1 sequence: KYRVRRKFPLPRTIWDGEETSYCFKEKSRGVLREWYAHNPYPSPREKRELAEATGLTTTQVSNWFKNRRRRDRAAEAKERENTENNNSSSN
In short: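 GST-tagged homeodomains were made by in vitro transcription/translation and quantified by anti-GST western blot against a recombinant GST standard curve. They were applied in duplicate at 300 nM final concentration to universal 'all 10-mer' protein binding microarrays (8×60K format). Binding was quantified as 8-mer E-scores with the Universal PBM Analysis Suite.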

| Sequence | binding signal [E-score] |
| --- | --- |
| GTTCGGTA | 0.156 ± 0.0218 |
| CGTGTACC | 0.4357 ± 0.00135 |
| CGAGGCAA | 0.186 ± 0.00832 |
| AAGTTACA | 0.171 ± 0.00584 |
| CACACGGG | 0.332 ± 0.0383 |
| GCGACACC | 0.487 ± 0.00655 |
| ATAAGCAC | 0.166 ± 0.0125 |
| GACACCCC | 0.487 ± 0.00971 |
| GTACACAA | 0.308 ± 0.0492 |
| ACACCACT | 0.4835 ± 0.00239 |
| TGTCGGAA | 0.233 ± 0.0472 |
| ACTCCATG | 0.212 ± 0.0247 |
| CACTCTGC | 0.187 ± 0.0156 |
| CGATAACA | 0.232 ± 0.018 |
| GCGTACCC | 0.237 ± 0.0376 |
| GATCCACA | 0.157 ± 0.00291 |
| CCCAGACA | 0.16 ± 0.0032 |
| GTGTCGCA | 0.442 ± 0.0148 |
| GGGGAGTA | 0.256 ± 0.0126 |
| CTACACTA | 0.401 ± 0.013 |
| AACACTTC | 0.326 ± 0.0413 |
| CCCCCCTA | 0.232 ± 0.01 |
| AGAGGTGC | 0.19 ± 0.0288 |
| CACCGTAC | 0.365 ± 0.0199 |
| ACTAACAC | 0.427 ± 0.0173 |

| Sequence | binding signal [E-score] |
| --- | --- |
| CAACACTC | 0.36 ± 0.00549 |
| AGCAACAC | 0.361 ± 0.00441 |
| ACGACACT | 0.4277 ± 0.00127 |
| AGTGTGAC | 0.359 ± 0.00684 |
| ACGTGTCC | 0.347 ± 0.017 |
| CGTAACCC | 0.225 ± 0.019 |
| CCCTGTCC | 0.152 ± 0.0156 |
| CGAAACAC | 0.339 ± 0.0288 |
| CCCCGACA | 0.324 ± 0.012 |
| ACCCGGGG | 0.297 ± 0.0213 |
| CGACACAG | 0.251 ± 0.0668 |
| ACTGACAA | 0.153 ± 0.0151 |
| TATACACA | 0.169 ± 0.034 |
| CAGGATAC | 0.168 ± 0.0209 |
| ACACCCCC | 0.4871 ± 0.00117 |
| CGTGTTAC | 0.408 ± 0.00576 |
| GGACACAA | 0.18 ± 0.117 |
| AGCACACT | 0.163 ± 0.0222 |
| CGGACACA | 0.226 ± 0.0432 |
| CACCCTCA | 0.264 ± 0.0103 |
| CGGGTATC | 0.374 ± 0.0147 |
| CTGATACC | 0.312 ± 0.00631 |
| ATGTACAC | 0.435 ± 0.00667 |
| GTGGTGCA | 0.189 ± 0.00669 |
| ACTCCCGC | 0.253 ± 0.0194 |

| Sequence | binding signal [E-score] |
| --- | --- |
| AGAGTAAC | 0.163 ± 0.0176 |
| AGTGACTC | 0.193 ± 0.0365 |
| ACACCGAA | 0.4689 ± 0.000997 |
| GACCCCCC | 0.248 ± 0.0557 |
| AACCACAC | 0.281 ± 0.0163 |
| GGTCGAAC | 0.22817 ± 0.00017 |
| CACCAGGG | 0.284 ± 0.0249 |
| CGGGTGTC | 0.487 ± 0.00672 |
| CACGCTGC | 0.293 ± 0.00561 |
| GCACCATA | 0.174 ± 0.00986 |
| CGAGTCGA | 0.151 ± 0.006 |
| CCGCCCCA | 0.239 ± 0.0124 |
| AAGGAGTA | 0.158 ± 0.0662 |
| ATAGCGTG | 0.159 ± 0.0173 |
| ACACACCC | 0.39 ± 0.0201 |
| CACCGCCC | 0.3 ± 0.0125 |
| CCTTGTAA | 0.244 ± 0.024 |
| AGTGTGTC | 0.283 ± 0.029 |
| CAAGCGTG | 0.165 ± 0.0253 |
| CGACAACA | 0.245 ± 0.0238 |
| CCCGCTGA | 0.159 ± 0.0401 |
| CCCGCCCG | 0.233 ± 0.0272 |
| CGGGTCGC | 0.189 ± 0.0605 |
| ATTTGACA | 0.216 ± 0.00896 |
| AGTGTTCC | 0.334 ± 0.0173 |

| Sequence | binding signal [E-score] |
| --- | --- |
| ACCGCACA | 0.232 ± 0.00335 |
| AACCAGTG | 0.183 ± 0.00569 |
| AAACGGTG | 0.308 ± 0.011 |
| CACGAAAG | 0.16 ± 0.0281 |
| GTAGGGTA | 0.193 ± 0.0286 |
| CACCCCTC | 0.3928 ± 0.00375 |
| CACGCGTA | 0.184 ± 0.0106 |
| AATGGTAT | 0.227 ± 0.00525 |
| CACCAGCA | 0.341 ± 0.0362 |
| CGGGTAAA | 0.194 ± 0.0165 |
| GATAACAC | 0.4333 ± 0.00385 |
| ATACACGC | 0.396 ± 0.0178 |
| GTCGTGTA | 0.438 ± 0.00933 |
| GGATAACA | 0.204 ± 0.00942 |
| CAGACACG | 0.353 ± 0.0179 |
| ACGTGTGC | 0.16 ± 0.0249 |
| ACCACGTG | 0.194 ± 0.00218 |
| CACACTCA | 0.21 ± 0.0192 |
| CCCTGACG | 0.152 ± 0.00643 |
| CCCCTGAG | 0.16 ± 0.00444 |
| GAACACAC | 0.319 ± 0.0348 |
| AGTGTCGC | 0.4145 ± 0.00339 |
| CACCGAAG | 0.283 ± 0.0113 |
| GATCCCGA | 0.203 ± 0.0172 |
| CCCAGGTA | 0.203 ± 0.0198 |

| Sequence | binding signal [E-score] |
| --- | --- |
| CCAGCTGG | 0.263 ± 0.0674 |
| CACCTCAC | 0.354 ± 0.0133 |
| CACCCGGC | 0.36 ± 0.0229 |
| GGCGGATA | 0.22 ± 0.0151 |
| CTGGTATC | 0.274 ± 0.0156 |
| GGGGTCCA | 0.268 ± 0.0349 |
| CACTTGCC | 0.227 ± 0.036 |
| CCACCCCG | 0.246 ± 0.0156 |
| GTCCACAC | 0.211 ± 0.0298 |
| ACACATAC | 0.18 ± 0.0765 |
| CACCGCAC | 0.333 ± 0.0118 |
| GAACACGC | 0.393 ± 0.0119 |
| CGTGTACA | 0.427 ± 0.00703 |
| CCGGTATA | 0.183 ± 0.0142 |
| ACACCCGC | 0.4623 ± 0.00219 |
| CACCAATG | 0.222 ± 0.00267 |
| GTGTGTAA | 0.337 ± 0.0168 |
| AACGGTGT | 0.4669 ± 0.000509 |
| CATGTGTA | 0.2594 ± 0.00165 |
| GGGGTGAC | 0.16 ± 0.0356 |
| CAGGTATC | 0.328 ± 0.00751 |
| TCCCGACA | 0.155 ± 0.0127 |
| ATCCCGTG | 0.228 ± 0.0211 |
| ACCCCACC | 0.327 ± 0.05 |
| AGTGTAGG | 0.411 ± 0.00742 |

| Sequence | binding signal [E-score] |
| --- | --- |
| ACACGAAC | 0.3433 ± 0.00132 |
| CGCCACCC | 0.19 ± 0.0435 |
| GTGTCCTA | 0.4 ± 0.0124 |
| ATACCACC | 0.25 ± 0.00441 |
| CTCCCGAC | 0.1532 ± 0.000212 |
| TAACACGA | 0.399 ± 0.00944 |
| TATCGACA | 0.212 ± 0.0495 |
| ACACGTGG | 0.32 ± 0.00325 |
| CTGACGCC | 0.185 ± 0.012 |
| AGACACGA | 0.369 ± 0.0153 |
| ATTAAAAC | 0.158 ± 0.019 |
| GTCCTACA | 0.243 ± 0.0623 |
| GTATCCAC | 0.287 ± 0.00341 |
| GCACCCGC | 0.227 ± 0.0318 |
| GGTGTTAC | 0.474 ± 0.00578 |
| AATGGACA | 0.174 ± 0.00513 |
| ATTCTACA | 0.181 ± 0.0191 |
| ATAGTGTG | 0.188 ± 0.00817 |
| ACCCACAA | 0.151 ± 0.0489 |
| AACCGTGT | 0.3792 ± 0.0033 |
| AGCGTGTC | 0.393 ± 0.00925 |
| CAGCACCC | 0.188 ± 0.00201 |
| CACGACAG | 0.1738 ± 0.000629 |
| CATGGACA | 0.216 ± 0.0185 |
| GTGTACTA | 0.438 ± 0.0127 |

| Sequence | binding signal [E-score] |
| --- | --- |
| CGCCGACA | 0.209 ± 0.0201 |
| GGGGTCTA | 0.229 ± 0.0526 |
| ACCCTGTG | 0.207 ± 0.0277 |
| CACCATAA | 0.303 ± 0.015 |
| ACTCTTAT | 0.212 ± 0.0414 |
| GTATGATA | 0.18 ± 0.0375 |
| CGTGTGAC | 0.304 ± 0.0135 |
| GGTATCAA | 0.325 ± 0.0148 |
| ACACTCCG | 0.3884 ± 0.00235 |
| CAAACACC | 0.4485 ± 0.00209 |
| CACGCAGG | 0.264 ± 0.016 |
| ACCCAGGC | 0.162 ± 0.0568 |
| CACCGTTC | 0.3236 ± 0.00306 |
| CCAGTGTC | 0.431 ± 0.00754 |
| ATTACCCC | 0.294 ± 0.00817 |
| GGACACTA | 0.358 ± 0.00739 |
| GGGCGGTA | 0.18 ± 0.0297 |
| ACGGTGCG | 0.167 ± 0.0105 |
| CGGGAATA | 0.181 ± 0.0131 |
| GAGTCACC | 0.157 ± 0.0094 |
| GAAGTGTC | 0.387 ± 0.0118 |
| AGGGGTTA | 0.21 ± 0.0107 |
